Source: PubChem BioAssay
Tgondii IFNg = inhibitors of Toxoplasma gondii growth with IFN-gamma. Toxoplasma gondii growth in IFN-gamma-treated host cells; active compounds read low. 3.8% of 69,000 active. activity change, negative = inhibition, % (test concentration not listed). AID 1259416; in the data active means activity change below about -70%, passing the limit was not always enough;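 further: host cells are HeLa cells infected with Toxoplasma gondii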
Starred values were filed as active, the others as inactive; i = inactive. Shown is part of a subset that was picked to be rich in hits.

SMILES | Tgondii IFNg
CCCCn1c(=O)c2c(nc3n2CCCN3CCc2ccccc2)n(C)c1=O | -97*
COCCn1nnnc1C(C(C)C)N1CCC(Cc2ccccc2)CC1 (configuration not stated) | -2
NC(Cc1ccc(F)cc1)C(=O)O (configuration not stated) | 7
CCc1ccc(NC(=O)Cn2ncc3c(N4CCCCCC4)ncnc32)cc1 | -34
CO[C@@H]1CN(C)C(=O)c2cc(NC(=O)C3CCCCC3)ccc2OC[C@@H](C)N(Cc2cccnc2)C[C@@H]1C | 28
CCCCCCCCCCCc1nc2ccccc2o1 | 4
CCC(C(=O)NCc1ccccn1)n1c2ccccc2c2cnn(C)c(=O)c21 (configuration not stated) | 11
Cc1ccc(NC(=O)C(=O)NCCc2sc(-c3ccc(Cl)cc3)nc2C)c(C)c1 | 118
c1ccc(-c2csc3ncnc(NCC4CCCO4)c23)cc1 (configuration not stated) | -60
C=CCN1CCN(C(=O)CC(C)C)CC(Cc2ccc(-c3cccnc3)cc2)C1=O (configuration not stated) | -5
Cc1cc(CN2CCOCC2)oc1C(=O)N1CCCCC1c1nc2ccccc2[nH]1 (configuration not stated) | -1
O=c1ccc2c([nH]1)CCN(Cc1ccc3c(c1)OCO3)CC2 | 5
CCn1cc(CN2CCN(C(=O)c3ccnc(N4CCOCC4)c3)CC2)c(C)n1 | 14
COc1ccccc1-c1ccc2c(c1)O[C@H](CN(C)CC1CCOCC1)[C@@H](C)CN([C@@H](C)CO)S2(=O)=O | -19
Cc1cc(-c2cncnc2C2CCN(C(=O)c3ccc(Cn4cccn4)o3)CC2)on1 | 15
COc1ccc(C(=O)Nc2ccc(-c3nc(Cn4nc(C)cc4C)c(C)o3)cc2)cc1F | 114
O=C1NCC2(CCCN(C(=O)c3csc(-c4cccs4)n3)C2)O1 (configuration not stated) | -1
COC(=O)CCCNC(=O)Cc1c2c(n(C(C)C)c1C)CC(C)(C)CC2=O | 13
COc1ccc(S(=O)(=O)Nc2ccc3c(c2)C(=O)N([C@H](C)CO)C[C@H](C)[C@@H](CN(C)S(=O)(=O)c2ccc(Cl)cc2)OCCCC[C@H](C)O3)cc1 | -113*
CNC(=O)CC(C)N(C)Cc1cnc(-c2cccc(C)c2)nc1 (configuration not stated) | 110
CO[C@@H]1CN(C)C(=O)c2cc(NC(=O)c3ccc(Oc4ccccc4)cc3)ccc2OC[C@H](C)NC[C@H]1C | -122*
COc1ccc(-c2cc(C(F)(F)F)n3nc(-c4cccs4)cc3n2)cc1 | -51
CO[C@H]1CN(C)C(=O)c2cc(NC(=O)c3ccc(Oc4ccccc4)cc3)ccc2OC[C@@H](C)NC[C@H]1C | 21
COCCN1C(=O)CCC12CCN(C(=O)COC)CC2 | 0
Cc1cc(C)n(C2=NCCN2S(=O)(=O)c2cc(C(F)(F)F)cc(C(F)(F)F)c2)n1 | -90*
SMILES | Tgondii IFNg
O=C(Cc1ccc(F)cc1)N1CCC2(CC1)COCCN(c1ncccn1)C2 | -15
O=C(NC1CCNCC1)c1[nH]ncc1NC(=O)c1c(Cl)cccc1Cl | -72*
Cc1cc(C)c(Cn2nc(C(C)(C)C)cc2C(=O)Nc2ccc3c(c2)OCO3)c(C)c1 | -99*
COC(=O)c1[nH]ncc1CN1CCC(Cc2ccc(F)cc2)CC1 | 2
O=C(OCc1ccc(Cl)cc1Cl)c1ccc2ccccc2n1 | 45
CC[C@H](C(=O)N1CCCC[C@H]1C(=O)O[C@H](CCc1ccc(OC)c(OC)c1)c1cccc(OCC(=O)NCCNC(=O)COc2cccc([C@@H](CCc3ccc(OC)c(OC)c3)OC(=O)[C@@H]3CCCCN3C(=O)[C@@H](CC)c3cc(OC)c(OC)c(OC)c3)c2)c1)c1cc(OC)c(OC)c(OC)c1 | -72*
Cc1ccc(NC(=O)CN2C(=O)CCc3cc(S(=O)(=O)N4CCCCC4)ccc32)cc1C | 3
CN1C(=O)c2cc(NC(=O)NCc3ccccc3)ccc2OC[C@H]2O[C@H](CC(=O)NCC3CCCCC3)CC[C@H]21 | -47
O=C(c1ccc[nH]1)N1CC2(CCN(c3ncccn3)C2)C1 | 52
Cc1ccccc1CCNC(=O)c1ccc(-c2nc(CN3CCN(c4ccccc4)CC3)c(C)o2)cc1 | -71*
C[C@H](CO)N1C[C@H](C)[C@@H](CN(C)Cc2ccccc2)OCc2cn(nn2)CCCC1=O | 24
COCc1cn(CC[C@H]2CC[C@H](NC(=O)Nc3c(C)noc3C)[C@@H](CO)O2)nn1 | 37
CN(C)c1ccc(CN2CC3CN(S(=O)(=O)Cc4ccccc4)CC3C2)cc1 (configuration not stated) | 8
O=C(Cc1ccccc1)c1cc2c(cc1Br)OCCO2 | 324
O=C1CN(C(=O)CSc2nc(C3CCCCC3)nc3ccccc23)c2ccccc2N1 | -98*
O=C(NCCc1csc(-c2ccc(C(F)(F)F)cc2)n1)C(=O)Nc1cccc([N+](=O)[O-])c1 | 61
O=S(=O)(Nc1ccc(C2=NCCO2)cc1)c1ccc(Cl)cc1 | -18
Cc1cc(C)cc(NC(=O)C(=O)NCCc2csc(-c3ccc(F)cc3)n2)c1 | -93*
Cc1nc(C)c(Oc2ccc(Cl)cc2Cl)c(Sc2cccc(C(F)(F)F)c2)n1 | -107*
Cc1ccccc1-c1ccc2c(c1)O[C@H](CN(C)C(=O)Nc1ccc(C(F)(F)F)cc1)[C@@H](C)CN([C@H](C)CO)S2(=O)=O | -97*
COC(=O)[C@H]1[C@H](CO)[C@H]2Cn3c(ccc(-c4ccccc4OC)c3=O)[C@H]2N1C(=O)c1cnccn1 | 0
Cc1ccc(C2c3[nH]c4ccccc4c3CCN2C(=O)c2ccc3c(c2)OCO3)cc1 (configuration not stated) | -62
Cc1nc(-c2ccccc2)sc1C(=O)Oc1ccccc1N1CCOCC1 | -56
COc1ccc(-n2c(Cc3ccccc3)nnc2SCC(=O)c2ccccc2)cc1 | -47
CN1C/C=C/CCOc2cccc(c2)-c2ccnc(n2)Nc2cccc(c2)C1 | -84*
SMILES | Tgondii IFNg
Cc1oc(C2CCN(S(=O)(=O)c3cccc(F)c3)CC2)nc1C(=O)N(C)C | 97
CC(C)(C)C(=O)N1CCN(c2ccc(C(F)(F)F)cn2)CC1 | -7
Cc1ccc2c(Br)cc(Br)c(OC(=O)c3ccccc3)c2n1 | -85*
CCOc1ccc(S(=O)(=O)N(C)Cc2nc(-c3ccc(C)cc3)oc2C)cc1 | 3
COc1ccc(CNc2ccc(Br)cc2)c(OC)c1OC | 34
COc1cccc(C(=O)N2CCCC(CO)(Cc3ccccc3)C2)c1OC (configuration not stated) | -42
CCn1ccc(NC(=O)C2CCN(S(=O)(=O)c3ccc(F)cc3)C2)n1 (configuration not stated) | 27
CS(=O)(=O)NCC1CCN(Cc2cccc(-n3cccn3)c2)C1 (configuration not stated) | 67
CC(C)CNC1CC2(CCN(c3ncccn3)CC2)Oc2ccccc21 (configuration not stated) | 27
Cc1nn(C)c(C)c1CCC(=O)NC(C)c1ccccc1-n1cccn1 (configuration not stated) | -47
COc1ccc(-c2cc3c(=O)n(Cc4nc(-c5ccccc5)oc4C)ccn3n2)cc1 | 46
CC1(C)C(=O)NC2=C1C(=O)C(=O)c1ccccc12 | -82*
Cc1cc(C)c(NC(=O)C(=O)NCCc2sc(-c3cccc(F)c3)nc2C)c(C)c1 | 27
CSc1nsc(SCC(=O)Nc2ccc(C)cc2)n1 | 99
COc1cc2c(cc1OC)C(c1c(-c3ccccc3)noc1C)=NCC2 | -38
O=C(c1ccc2c(c1)OCO2)N1CCc2c([nH]c3ccccc23)C1c1ccc(F)cc1 (configuration not stated) | -109*
O=S(=O)(c1ccc(F)cc1)N1C[C@@H]2[C@H](c3ccccc31)[C@@H](CO)N2Cc1ccccc1Cl | -3
CN(C)C1CC2(CCN(C(=O)c3ccnnc3)CC2)C1 | -15
Nc1ccccc1SCC(O)Cn1ccc2ccccc21 (configuration not stated) | -45
Cc1cc(N(C)Cc2nc3ccsc3c(=O)[nH]2)nc(-c2cccnc2)n1 | -49
